AMA1 RON2 block: qHTS for Inhibitors of AMA1-RON; Towards Development of Antimalarial Drug Lead: Primary Screen; Plasmodium falciparum AMA1 (3D7) - RON2 peptide interaction; AlphaScreen AMA1-biotinylated RON2 peptide binding; Potency, µM (titrated, usually from 58.2 µM), for the others: at the highest dose activity change, negative = inhibition, hits mostly inhibitors; hit rate 0.2% among 360,000; AID 720542, 2013;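 also: potency is read from the fitted curve at half-maximal effect; 0% = vehicle wells and -100% = peptide control; nearly all actives have a fitted effect of over 45% in size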
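AMA1 (3D7) with his tag at 25 nM final met compounds first, then biotinylated RON2 peptide at 25 nM; detection used donor plus acceptor beads, 10 µg/mL apiece, read by AlphaScreen after 30 min at room temperature.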
Pf growth 96h: Primary qHTS for delayed death inhibitors of the malarial parasite plastid, 96 hour incubation. Potency, µM (highest dose often 28.7 µM), for inactives: at the highest dose activity change, negative = inhibition, usual class: inhibitors. P. falciparum luciferase reporter growth, 96 h. hit rate 6.9% among 320,000; also: potency is read from the fitted curve at half-maximal effect; % is scaled to controls: 0 for no effect and ±100 for the full control effect
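P. falciparum expressing integrated firefly luciferase grown in erythrocytes (2% hematocrit, 0.05% parasitemia final) with compounds for 96 hours at 37 C, 5% CO2. Growth inhibition read as loss of luminescence after adding luciferase detection reagent.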
SARS PLpro yeast: qHTS of Yeast-based Assay for SARS-CoV PLP; S. cerevisiae expressing SARS-CoV PLpro, growth rescue; Potency, µM (titrated, usually from 32.9 µM), without a hit: top-dose activity, positive = growth rescue, hits mostly activators; hit rate 0.19% among 330,000; AID 485353, 2010; calls by dose curve; also: potency is read from the fitted curve at half-maximal effect; 0% is about no effect; nearly all actives have a fitted effect of over 55% in size
Shiga toxin inh: A qHTS for Small Molecule Inhibitors of Shiga Toxin. inhibition, % at 38.7 µM. hit rate 9.2% among 290,000. Vero cells, Shiga toxin protein synthesis inhibition reporter. AID 2315, 2010; in the data active = inhibition mostly above about 28%, no sharp cut-off; inactive = mostly below about 43%; also: 0% is about no effect
Cycloheximide cs: Cycloheximide Counterscreen for Small Molecule Inhibitors of Shiga Toxin | cell reporter, cycloheximide protein synthesis inhibition counterscreen | max response, % | hit rate 12% among 300,000; in the data active = max response mostly above about 13%, no sharp cut-off; inactive = mostly below about 14%; also: read at 38.3 µM for the half of the compounds with a filed dose; 0% is about no effect
Pf growth 48h: Primary qHTS for delayed death inhibitors of the malarial parasite plastid, 48 hour incubation; P. falciparum luciferase growth in erythrocytes, 48 h; Potency, µM (top dose mostly 28.7 µM), without a hit: top-dose activity change, negative = inhibition, most hits filed as inhibitors; hit rate 5.9% among 310,000; also: potency is read from the fitted curve at half-maximal effect; % is scaled to controls: 0 for no effect and ±100 for the full control effect
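First compound was added to culture medium, then infected red cells at 0.1% parasitemia and 2% hematocrit (final). After incubation at 37 C under 5% CO2, luciferase detection reagent was dispensed and light output recorded.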
Numbers without * were called inactive; ? = inconclusive; . = no result shown; ! = not confirmed by another sample; [ ] = dose if it differs, or a comment. Rows were chosen to be rich in hits. Some 19% of all compounds tested hit in one or more screens of this group. Unless noted, calls follow the shape of the dose curve; as a rule, active = well fitted curve in the direction sought with a large enough effect; inconclusive = small, poorly fitted or top-dose-only effect, or another doubt; inactive = no such curve, though single readings can be large; an effect the other way counts as inactive or inconclusive.

SMILES	AMA1 RON2 block	Pf growth 96h	SARS PLpro yeast	Shiga toxin inh	Cycloheximide cs	Pf growth 48h
CC(=O)NCCN1C(=O)S/C(=C\c2cccs2)C1=O	-3%	76%	0%	10	14	53%
O=C(Nc1cc(Sc2ccccn2)cc([N+](=O)[O-])c1)c1cccc(Cl)c1	-3%[11.6 µM]	20%	-8%	8	9	9.3µM*
Cc1c(CC(=O)N2CCC(C(=O)O)CC2)c(=O)oc2cc3c(cc12)CCC1(CCCCC1)O3	-1%	-3%	10%	1	-4	?
CCCCN1CCC(COC(=O)c2cc(Cl)c(N)c3c2OCCO3)CC1	-5%	-3%	.	.	.	-9%
c1ccc(-c2csc3ncnc(N4CCc5ccccc5C4)c23)cc1	-16%	12µM*	-16%	14	2	12µM*
O=C(N/C(=C\c1cn(-c2ccccc2)nc1-c1ccc(Cl)cc1)C(=O)N1CCOCC1)c1ccccc1	.	11%	-3%	-6	-3	8%
Oc1ccc(C[C@H]2NCCc3cc(O)c(O)cc32)cc1O	2.5µM*	?	-3%	-4	-6	?
O=C(Nc1cc(Cl)cc(Cl)c1)c1ccc(Cn2c(=O)[nH]c3ccsc3c2=O)cc1	-6%	?	-4%	-19	-2	27%
Cc1cc(NC(=O)COC(=O)c2ccccc2Cl)no1	14%	.	-3%	.	.	.
CNc1ncnc(Sc2ccc(Cl)cc2)c1[N+](=O)[O-]	-10%	-49%	0%	14	2	9.3µM*
Fc1ccc(Oc2nc(-c3ccccn3)nc3ccccc23)cc1	33%	4.7µM*	-1%	67*	51*	1.7µM*
COC(=O)Cc1ccc(NC(=S)Nc2ccccn2)cc1	29%	-9%[5.75 µM]	0%	74*	31*	7%
COc1ccc(NC(=O)C(OC(=O)c2ccc([N+](=O)[O-])o2)c2ccccc2)cc1Cl (stereo not drawn)	-14%	50%	2%	18	20*	22%
NS(=O)(=O)c1ccc(Nc2nc3ccccc3nc2NS(=O)(=O)c2cccc([N+](=O)[O-])c2)cc1	-2%	1%	2%	5	7	-16%
COC(=O)c1c(NC(=O)c2ccc(C)o2)sc2c1CCCCC2	12%	49%	-19%	73*	50*	85%
CCN(CC(=O)Nc1c(F)cccc1F)C(=O)/C=C/c1ccc(Br)s1	4%	-1%	0%	.	.	-5%
Cc1ccccc1Nc1nc(N)nc(COC(=O)CCS(=O)(=O)c2ccc(Cl)cc2)n1	5%	5%	0%	.	.	21%
CC1(c2ccccc2Br)NC(=O)N(CC(=O)NC2CCCCC2)C1=O (stereo not drawn)	-3%	12µM*	-10%	.	.	?
CCN(CC)CCN(C)Cc1nc(C(c2ccccc2)c2ccccc2)no1	12%	9.3µM*	5%	13	3	?
COc1ccc(Oc2ccc(-c3ccn[nH]3)cc2)cc1	-22%	97%	-1%	77*	32*	56%
CCOC(=O)C1(CCOc2ccccc2)CCN(Cc2cccc3nonc23)CC1	2%	3%	-1%	14	6	?
O=C(CSc1nc2ccccc2c(=O)[nH]1)N1CCOCC1	-6%	?	8%	-17	-5	5%
CN(C)CCCNc1ncnc2c1cnn2-c1ccccc1	3%	13%	1%	72*	49*	.
C=CCN1C(=O)/C(=C/c2ccc(OC)cc2)S/C1=N/c1nccs1	-5%	12µM*	-1%	-5	-3	12%
Cc1ccc2nc3c(cc2c1)CC1(C(=O)N(C)C(=O)N(C)C1=O)C1CCCCN31 (stereo not drawn)	19%	.	3%	69*	19*	43%
SMILES	AMA1 RON2 block	Pf growth 96h	SARS PLpro yeast	Shiga toxin inh	Cycloheximide cs	Pf growth 48h
NC(=O)c1ccc(SCC(=O)NC2CCCCC2)c([N+](=O)[O-])c1	18%	0%	5%	-8	2	-3%
Cc1ccc(Cn2ncn(-c3ccccc3)c2=O)cc1	3%	62%	-1%	30	19*	20%
COc1cc2c(cc1OC)CN(C(=O)c1cc(S(=O)(=O)N3CCOCC3)c(Cl)cc1Cl)CC2	-3%	5.2µM*	0%	-2	3	?
Cc1cc(C)nc(N/N=C/c2cc(C)n(CC(F)(F)F)c2C)n1	66%	?	2%	33	22	?
Cc1nc(SCC(=O)Nc2nc3ccccc3s2)c(C#N)c(C)c1C	-5%	?	13%	34	29*	-71%
CN1CCN(C(=O)CCCN2C(=O)/C(=C/c3ccccc3)SC2=S)CC1	-8%	?	1%	13	1	?
CC1Cc2ccccc2N1S(=O)(=O)c1cccc(C(=O)NCCCn2ccnc2)c1 (stereo not drawn)	-11%	?	2%	-2	7	?
Fc1ccccc1N1CCN(c2cnc3ccccc3n2)CC1	38%	339%	.	82*	56*	214%
Cc1ccc(NS(=O)(=O)c2ccc3c(c2)C(=O)c2ccccc2C3=O)c(C)c1	-11%[11.6 µM]	?	15%	1	-1	-12%
COc1ccccc1Nc1nc(Cl)nc(Nc2ccccc2OC)n1	-8%	-26%	4%	6	6	-4%
N#CC1=C(N)N2C(=C(C#N)C1c1cccc(Br)c1)Nc1ccccc12 (stereo not drawn)	10%	?	-2%	14	0	8%
O=C(N/N=C/c1cccc(NC(=O)c2ccc(Cl)cc2)c1)c1ccc(O)cc1	7%	?	0%	85*	60*	138%
Cc1ccc(S(=O)(=O)Nc2ccc3c(c2)OCCO3)cc1	-3%	7%	-6%	8	6	-2%
CCCCCCN(C(=O)CCCN1C(=O)NC(c2ccc(-c3ccccc3)cc2)C(C(=O)OCc2ccccc2)=C1C)C(C)C(=O)NCCCC (stereo not drawn)	9%	.	16%	.	.	.
CCOC(=O)c1sc2nc(SCC#N)n(CCCN3CCCC3=O)c(=O)c2c1C	0%	?	0%	-9	7	10µM*
COc1ccccc1NC(=O)CCS(=O)(=O)c1ccc2c(c1)NC(=O)C(C)S2 (stereo not drawn)	11%	0%	-2%	32	-5	20%
O=C(NCc1ccco1)Nc1ccc([N+](=O)[O-])cc1	3%	69%	-2%	24	26*!	7%
CCOC(=O)c1cnc(SCCN2CCOCC2)nc1N	23%	15%	1%	34	18*	59%
Cc1ccc(N2CC(C(=O)Nc3cccc(S(=O)(=O)N4CCOCC4)c3)CC2=O)cc1 (stereo not drawn)	0%	.	.	.	.	.
